Marburg entry = qHTS for Inhibitors of binding or entry into cells for Marburg Virus. Marburg virus pseudotype entry/binding inhibition, cell-based. Potency, µM (top dose mostly 49.2 µM), for the others: at the highest dose activity change, negative = inhibition, usual class: inhibitors. 6.5% of 18,000 active
Lassa entry = qHTS for Inhibitors of binding or entry into cells for Lassa Virus; Potency, µM (highest dose often 49.2 µM), for the others: at the highest dose activity change, negative = inhibition, most hits filed as inhibitors; AID 720533, 2013; 4.1% of 18,000 active; Lassa virus pseudotyped entry inhibition, cell-based qHTS
Numbers without * were called inactive; ? = inconclusive; . = no result shown; ! = not confirmed by another sample; [ ] = another dose, or the depositor's remark. Rows were chosen to be rich in hits. Some 7.1% of all compounds tested hit in one or more screens of this group. The call rests on the fitted dose curve; tested in HEK293 cells. On the % scale 0 is the no-effect control and ±100 the full control effect; potency means the concentration at half of the fitted maximal effect.

SMILES	Marburg entry	Lassa entry
C=CCCCN1C=C(C(=O)OCC)C(c2ccccc2)NC1=O (configuration not stated)	-11%[8.59 µM]	-5%[8.59 µM]
c1ccc(CCCN2CCN(CCOC(c3ccccc3)c3ccccc3)CC2)cc1	11µM*	28µM*
COc1cccc(-n2nc(C)c3c(NN=C(C)c4ccncc4)ncnc32)c1	?	55%
CCCCC[C@H](O)CC(=O)CCc1ccc(O)c(OC)c1	1%	-9%
C=CC[C@@H]1C=C[C@H](ON=C2c3cc(OC)ccc3O[C@H](c3cccc(OC)c3)[C@@H]2O)[C@H](CO)O1	-5%[8.59 µM]	-4%[8.59 µM]
O=C1Nc2cccc(Br)c2[C@@]12O[C@H](COc1ccccc1)CC1=CCC[C@H]12	22%[8.59 µM]	-21%[8.59 µM]
COC1C(O)C(C)O[C@H](OC2CC[C@@]3(C=O)C4CC[C@]5(C)C(C6=CC(=O)OC6)CC[C@@]5(O)C4CC[C@@H]3C2)C1O (some centres not stated)	?	0.1µM*
Cc1cccc(Nc2ncc(-c3ccccc3)o2)c1	-19%	.
COC(C)(C)CCCC(C)C/C=C/C(C)=C/C(=O)OC(C)C (configuration not stated)	15%	14µM*!
CCN(CC)CCOCCOC(=O)C(CC)(CC)c1ccccc1	22µM*	?
CN1CC[C@]2(C)c3cc(O)ccc3N(C)[C@@H]12	11µM*	-5%[17.8 µM]
O=C1NC(=O)c2cc(Nc3ccccc3)c(Nc3ccccc3)cc21	?	11µM*
CC(C)C[C@H]1C(=O)N2CCC[C@@H]2[C@]2(O)O[C@](NC(=O)[C@H]3C=C4c5cccc6[nH]c(Br)c(c56)C[C@H]4N(C)C3)(C(C)C)C(=O)N12	5%[17.8 µM]	-6%[17.8 µM]
C#CC[C@@]1(C(=O)OC)C=C[C@@H](C)[C@H](c2ccccc2Br)N1C(=O)C(F)(F)F	-2%[8.59 µM]	13%[8.59 µM]
COc1ccc(NC(=O)c2ccc(-c3ccc(-c4noc(C)n4)cc3C)cc2)cc1N1CCN(C)CC1	6.3µM*	16µM*
CCC1OC(=O)C(C)[C@@H](O[C@H]2C[C@@](C)(OC)C(O)C(C)O2)C(C)[C@@H](O[C@@H]2OC(C)CC(N(C)C)C2O)[C@@](C)(O)CC(C)C2NC(COCCOC)O[C@H](C2C)[C@@]1(C)O (some centres not stated)	-16%	-7%
CC(=O)O[C@H]1C[C@@H](O[C@@H]2[C@H](C)O[C@H](O[C@@H]3[C@H](C)O[C@H](O[C@@H]4CC[C@@]5(C)[C@@H](CC[C@]6(C)[C@]5(C)C[C@H](O)[C@]5(C)[C@@H](C7=CC(=O)OC7)CC[C@@]56O)C4)C[C@@H]3O)C[C@@H]2O)O[C@@H](C)[C@H]1O[C@H]1O[C@@H](CO)[C@@H](O)[C@@H](O)[C@@H]1O	0.89µM*	0.89µM*
C=CCC12OC3(OC)CC1[C@H](C)[C@@H](c1ccccc1)C2[C@]3(O)CC=C (some centres not stated)	6%[8.59 µM]	-1%[8.59 µM]
CCn1c(-c2nonc2N)nc2c(C#CC(C)(C)O)nc(OCCNC)cc21	13µM*	.
Nc1nc(N)c(N=O)c(OCC2CCCCC2)n1	11µM*	-5%
COc1cc2c3cc1Oc1cc(ccc1O)C[C@@H]1c4c(cc(OC)c(O)c4Oc4ccc(cc4)C[C@@H]3N(C)CC2)CC[N+]1(C)C	1%	-9%
CCCCC[C@H](O)C/C=C1/C(=O)C=C[C@@H]1C/C=C\CCCC(=O)O	12%	?
O=C1c2ccccc2C(=O)C1c1ccc(F)cc1	1%	-11%
COC[C@@H](O)[C@H]1OCc2ccccc2[C@H]1C=Cc1ccccc1	7%[8.59 µM]	-2%[8.59 µM]
CCOC(=O)[C@@H]1CSCCS(=O)(=O)N1C(=O)c1ccc(Br)cc1	13%	10%
SMILES	Marburg entry	Lassa entry
CCCCCCCc1cc2ccccc2c2c(C(=O)OCC)c(C(=O)OCC)c(C(=O)OCC)n12	-5%[8.59 µM]	10%[8.59 µM]
COC(=O)N1C2CC(=O)O[C@H]3c4cc5c(cc4[C@]1(C)[C@@]3(Br)c1ccccc12)OCO5	8%[8.59 µM]	13%[8.59 µM]
O=C(OCc1cn([C@H]2CN(C(=O)C3CCCCC3)[C@@H](c3ccc(Cl)cc3)C[C@H]2O)nn1)c1ccccc1	-40%	-16%
COc1ccc(C[C@H](N)C(=O)N[C@H]2[C@@H](O)[C@H](n3cnc4c(N(C)C)ncnc43)O[C@@H]2CO)cc1	4µM*	4.5µM*
CCC1=C[C@@H]2CN(C1)Cc1c([nH]c3ccccc13)[C@@](C(=O)OC)(c1cc3c(cc1OC)N(C)[C@H]1[C@@](O)(C(=O)OC)[C@H](OC(C)=O)[C@]4(CC)C=CCN5CC[C@]31[C@@H]54)C2	1.4µM*!	13µM*!
CN(C)c1ccc(-c2nc(Nc3ccncc3)c3ccccc3n2)cc1	?	-32%
CC(CCN1CCc2nc(-c3ccccc3)c(-c3ccccc3)cc2C1)=NO[C@H](C)CN1CCCCc2nc(C)c(C)cc21	25%[8.59 µM]	7%[8.59 µM]
CCc1ccc2c(c1)N(CC(C)CN(C)C)c1ccccc1S2 (configuration not stated)	14µM*	18µM*
O=C(CCN1CCN(CCO)CC1)N1c2ccccc2Sc2ccc(C(F)(F)F)cc21	?	-15%
COc1cc2ncn(-c3cc(OC(C)c4ccccc4Cl)c(C(N)=O)s3)c2cc1OC (configuration not stated)	3.5µM*	.
CCN1C(=NCCc2ccccn2)NC(c2cccs2)C(C(=O)OC)=C1C (configuration not stated)	?	0%[8.59 µM]
COC(=O)C12CC3=CCC4C(=O)N(c5ccccc5)C(=O)C4C3Cc3ccccc3[C@H]1CNC2=O (some centres not stated)	5%[8.59 µM]	21%[8.59 µM]
CC(=O)C1=C(C)N(Cc2ccccc2)C(=O)NC1c1ccc(Br)cc1 (configuration not stated)	-4%[8.59 µM]	?
O=C1C2=C(C(=O)c3ccccc31)[C@H]1O[C@](CCCCN3C(=O)c4ccccc4C3=O)(Cc3ccccc31)O2	41%[8.59 µM]	-6%[8.59 µM]
CN1C2CCC1CC(C(=O)OC(CO)c1ccccc1)C2 (configuration not stated)	7%	3%
O=S(=O)(CCOCc1ccc(-c2ccc3ncnc(Nc4ccc(OCc5cccc(F)c5)c(Cl)c4)c3c2)o1)c1ccccc1	-30%	42%
C=C(C)CCN1C(=O)NC(c2ccccc2)C(C(C)=O)=C1C (configuration not stated)	7%[8.59 µM]	26%[8.59 µM]
C=CC[C@@](C(C)=O)(C(=O)OC)[C@@H](NC(=O)OC(C)(C)C)c1ccccc1	30%[8.59 µM]	12%[8.59 µM]
C=CCOC(=O)N[C@H](c1ccc(-c2ccccc2)cc1)[C@H](C)C=CCC(=O)OC	-4%[8.59 µM]	.
CCCCCCCCCCCCCCCCCC[N+](C)(C)CCC[Si](OC)(OC)OC	4%	-16%
CCN1C(=O)[C@@H]2[C@H]3[C@H](O)[C@H](O)CC(=NO[C@H](C)CN4CCCc5nc(C)c(C)cc54)[C@@H]3CC[C@H]2C1=O	2%[8.59 µM]	14%[8.59 µM]

From PubChem
